KinaseGlo FLuc: counter-screen: inhibitors of Kinase-Glo firefly luciferase. AID 1379. Potency, µM (highest dose often 38.3 µM), without a hit: top-dose activity change, negative = inhibition, actives largely listed as inhibitors. 200,000 tested, 0.28% active. Q27757. Kinase-Glo luciferase, ATP luminescence, 8 min; further: on the % scale 0 is the no-effect control and ±100 the full control effect; nearly all actives have a fitted effect of over 60% in size
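Substrate mix (final 50 mM imidazole pH 7.2, 50 mM KCl, 7 mM MgCl2, 10 uM ATP, 0.01% Tween 20, 0.05% BSA) plus pin-tool compound, then Kinase-Glo detection mix; 8 min ambient, luminescence read.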
FLuc modulator: inhibits or activates purified firefly luciferase, miR-21 counter-screen | P08659 | purified FLuc, Km substrates, luminescence inhibition | Potency, µM (top dose mostly 57.5 µM), inactives show at the top dose activity change, negative = inhibition, usual class: inhibitors | 360,000 tested, 6.9% active | AID 588342;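 further: plate controls were vehicle for no effect and reference inhibitor for full effect; nearly all actives have a fitted effect of over 55% in size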
Target sequence (P08659 whole entry, looked up): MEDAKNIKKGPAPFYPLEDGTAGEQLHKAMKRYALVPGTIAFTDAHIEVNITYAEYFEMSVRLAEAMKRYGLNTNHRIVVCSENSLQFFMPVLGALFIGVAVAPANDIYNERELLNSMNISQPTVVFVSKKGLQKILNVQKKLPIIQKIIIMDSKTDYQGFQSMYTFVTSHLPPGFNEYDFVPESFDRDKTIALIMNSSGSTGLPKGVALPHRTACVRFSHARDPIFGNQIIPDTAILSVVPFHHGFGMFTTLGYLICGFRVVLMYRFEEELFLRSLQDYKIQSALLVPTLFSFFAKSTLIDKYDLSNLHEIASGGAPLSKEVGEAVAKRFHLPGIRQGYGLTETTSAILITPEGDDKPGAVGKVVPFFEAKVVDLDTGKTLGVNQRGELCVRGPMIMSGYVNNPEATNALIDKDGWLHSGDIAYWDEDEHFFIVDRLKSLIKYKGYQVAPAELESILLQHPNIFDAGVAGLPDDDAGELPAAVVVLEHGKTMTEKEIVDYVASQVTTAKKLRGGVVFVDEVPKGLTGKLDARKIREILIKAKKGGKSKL
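Purified P. pyralis luciferase, 10 nM final, with Km-level 10 uM D-luciferin and 10 uM ATP in 50 mM Tris acetate pH 7.5, 10 mM Mg acetate, 0.01% Tween-20, 0.05% BSA; 6-point qHTS titration about 60 µM downward; luminescence read.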
NPC1 prom act: activates the NPC1 promoter | 320,000 tested, 2.4% active | Potency, µM (highest dose often 9.22 µM), without a hit: top-dose activation, usual class: activators | Huh7 NPC1 promoter luciferase reporter, 24 h; further: % of control where 0% means no effect; nearly all actives have a fitted effect of over 60% in size
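Luciferase expression driven by the NPC1 promoter was measured in stably transfected Huh7 cells after a 24 h compound incubation, using a luciferase reagent and a luminescence read.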
ELG1 genotox: induces genotoxicity in HEK293T cells with luciferase-tagged ELG1; HEK293T ELG1-luciferase reporter, luminescence, 16 h; Potency, µM (doses to about 46 µM), inactives show at the highest dose activity change, positive = activation, hits mostly activators; 330,000 tested, 1.3% active; AID 504466; further: % of control where 0% means no effect; nearly all actives have a fitted effect of over 60% in size
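Screening used a luciferase reporter fused to human ELG1 in HEK293T cells. Luminescence was read on a CCD plate imager after 16 hr exposure and 30 min ONE-Glo incubation.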
Rab9 promoter act: activates the Rab9 promoter; Huh7 Rab9 promoter-luciferase reporter, luminescence, 24 h; Potency, µM (top dose mostly 9.22 µM), inactives show at the top dose activation, negative = inhibition, hits mostly activators; 320,000 tested, 2.8% active; further: % of control where 0% means no effect; nearly all actives have a fitted effect of over 60% in size
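Cells were plated at 1500 per well in reduced-serum medium with 10% FBS and left 2 h. Compound in DMSO was then added for 24 h at 37 °C. Reporter signal was read by luminescence after 10 min with luciferase detection reagent.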
SMN2 splice up: SMN2 splice variant enhancement; 210,000 tested, 2.8% active; HEK293 SMN2-luciferase splicing reporter, luminescence, 30-36 h; Potency, µM (doses to about 46.1 µM), for inactives: top-dose activity change, positive = activation, most hits filed as activators; further: % of control where 0% means no effect; nearly all actives have a fitted effect of over 55% in size
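HEK293 cells carry an SMN2 […]–luciferase reporter in which exon 7 inclusion puts luciferase in frame. Cells were plated 10-12 h before compound addition, then incubated 30-36 h at 37C. ONE-Glo luminescence was read; sodium butyrate at 4.5 mM final served as control.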
Starred values were filed as active, the others as inactive; ? = inconclusive; / = no result shown; [ ] = dose if it differs, or a comment. Compounds with a hit are over-represented: about 7.3% of the library has one in this group of screens. The call rests on the fitted dose curve; in most records, active means well fitted curve in the direction sought with a large enough effect; inconclusive means small, poorly fitted or top-dose-only effect, or another doubt; inactive means no such curve, though single readings can be large; an effect the other way counts as inactive or inconclusive. Potency means the concentration at half of the fitted maximal effect.

SMILES	KinaseGlo FLuc	FLuc modulator	NPC1 prom act	ELG1 genotox	Rab9 promoter act	SMN2 splice up
O=C(Cc1ccc(Cl)cc1)NCC(c1cccs1)S(=O)(=O)c1ccc(F)cc1 (stereo unspecified)	/	-11%	/	/	/	/
COc1ccc(CN2C(=O)C(NC(=O)c3ccccc3C)(C(F)(F)F)N=C2c2ccccc2)cc1 (stereo unspecified)	/	-1%	/	/	/	?
CCOc1ccccc1-n1nnc(-c2nsc(NC(=O)c3ccc(C)cc3)n2)c1C	/	-1%	/	/	/	/
Cc1cc([N+](=O)[O-])ccc1NC(c1nnc(-c2ccccc2)o1)c1ccccc1F (stereo unspecified)	/	-14%	/	/	/	/
CCOc1ccc(CCNC(=O)c2cn(CC)c3ccc(S(=O)(=O)N4CCCCCC4)cc3c2=O)cc1OCC	/	-9%	/	/	/	12%
O=C(CCCN1CCOCC1)c1ccc2c(c1)OCCO2	4%	13µM*	?	?	2µM*	?
O=C(Nc1ccc2c(c1)OCCO2)c1cccnc1	-10%	?	?	?	4µM*	?
O=C(Nc1ccc(F)c(Cl)c1)C1CCCCC1	/	-18%	1%	-1%	7%	/
Cc1oc2cc3oc(=O)c(CCC(=O)N(C)CC(=O)O)c(C)c3cc2c1C	/	7.6µM*	-4%	1%	-7%	/
CCOc1cccc(C(=O)Nc2ccc(-c3nc4ncccc4o3)cc2C)c1	/	-4%	/	/	/	/
CC1CC(C)CN(C(=O)c2cc3cc(Br)cc(Br)c3o2)C1 (stereo unspecified)	3%	17µM*	15%	?	17%	11%
Cc1ccccc1NC(=S)c1nc2ccccc2[nH]1	-5%	11µM*	25%	7%	27%	29%
O=C(Nc1ccccc1)N(Cc1cccs1)c1ccc(F)cc1	/	-11%	/	/	/	/
Cc1cccc(NC(=O)C(=O)NCCCc2ccccc2)c1	-2%	?	?	23%	?	10µM*
Cc1ccc(C=Nc2cc([N+](=O)[O-])ccc2C)s1	1%	0%	5%	1%	0%	13%
Cc1ccc2c(CNCCc3ccco3)c(C(=O)O)n(Cc3ccc(F)cc3)c2c1	/	1%	/	/	/	/
COc1ccc(-c2csc3nc(-c4cccnc4)nc(Cl)c23)cc1OC	2%	-15%	-8%	-3%	-4%	-105%
CN(C)c1ccc(C2NC(=O)c3ccccc3N2)cc1 (stereo unspecified)	/	9.5µM*	11%	?	17%	/
COc1ccccc1C1CC(=O)Oc2cc3c(cc21)OCO3 (stereo unspecified)	1%[39.9 µM]	/	/	/	/	/
Cc1nc(NC(=O)c2ccccc2)sc1-c1csc(Nc2cccc(Cl)c2)n1	-3%	?	0%	-7%	2%	-33%
Cc1cc(/C=N/NC(=O)c2ccc(O)cc2)c(C)n1CC(C)C	/	6µM*	23%	?	?	/
COCCSc1nnc(NC(=O)c2ccc([N+](=O)[O-])cc2)s1	3%	?	1%	22%	10%	22%
Cc1cc(C(=O)N/N=C/c2ccc(C)s2)n[nH]1	/	?	4µM*	?	3.2µM*	/
COc1ccc(CC(=O)O/N=C(\N)c2ccccn2)cc1	/	12µM*	10%	?	18%	/
Cc1ccc(-n2nc3c(=O)n(CCCC(=O)NC(C)c4ccccc4)nc(C)c3c2C)cc1 (stereo unspecified)	/	-2%	/	/	/	/
COc1cc(C(=O)Nc2ccc(NC(=O)c3ccco3)nc2)cc(OC)c1OC	0%	0%	-2%	0%	9%	9%
O=C(Nc1cccnc1)c1ccc(-c2ccccc2)cc1	-4%	2.4µM*	?	?	?	-2%
CN(C(=O)COC(=O)c1cc2ccccc2cc1O)c1ccccc1	/	/	/	0%	/	/
O=C(Nc1ccccc1)N1CCc2ccccc2C1	-13%	21µM*	?	15%	4µM*	14µM*
